High-throughput results (PubChem)
GLS inhibitor = qHTS for Inhibitors of Glutaminase (GLS); Glutaminase kidney isoform, mitochondrial (Homo sapiens), O94925; GLS enzymatic activity, qHTS titration; Potency, µM (series often up to 45.5 µM), inactives show at the top dose activity change, negative = inhibition, actives largely listed as inhibitors; 0.21% of 410,000 active; AID 624170, 2012; also: % is scaled to controls: 0 for no effect and ±100 for the full control effect
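Enzyme dispensed in phosphate buffer (45 mM, pH 8.2, 0.02% Tween-20), compounds pinned in, then 1 mM L-glutamine solution and the glutamate oxidase–HRP–Amplex Red mix added; fluorescence read immediately and again after 30 min at room temperature.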
HP1b chromo inh = HTS for Inhibitors of HP1-beta Chromodomain Interactions with Methylated Histone Tails; AlphaScreen HP1-beta / biotin-H3K9me3 peptide binding; Chromobox protein homolog 1 (Homo sapiens), P83916; AID 540317, 2011; 0.56% of 390,000 active; Potency, µM (highest dose often 114 µM), without a hit: at the highest dose activity change, negative = inhibition, usual class: inhibitors; also: nearly all actives have a fitted effect of over 70% in size
Target sequence (P83916 whole entry, looked up): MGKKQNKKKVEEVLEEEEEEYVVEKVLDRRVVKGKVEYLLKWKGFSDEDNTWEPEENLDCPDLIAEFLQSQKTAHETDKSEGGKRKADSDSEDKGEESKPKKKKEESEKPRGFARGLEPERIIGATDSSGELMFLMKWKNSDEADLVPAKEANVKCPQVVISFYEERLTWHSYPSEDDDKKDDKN
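Compound inhibition of the preformed complex between 50 nM HP1-beta and 50 nM biotinylated H3K9me3 peptide was read by AlphaScreen. Buffer was PBS pH 7.4 with 0.01% Tween-20. Incubations ran 30 min at room temperature, with 10 ug/mL donor/acceptor beads.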
BAZ2B inh = qHTS Assay for Inhibitors of BAZ2B; AlphaScreen BAZ2B-H3K14Ac peptide displacement; AID 504333, 2011; Potency, µM (titrated, usually from 114 µM), inactives show at the top dose activity change, negative = inhibition, hits mostly inhibitors; 4.4% of 360,000 active; Bromodomain adjacent to zinc finger domain protein 2B (Homo sapiens), Q9UIF8; also: % is scaled to controls: 0 for no effect and ±100 for the full control effect; nearly all actives have a fitted effect of over 60% in size
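BAZ2B 50 nM plus b-H3(5-23)K14Ac 50 nM, PBS pH 7.4/0.01% Tween-20, 30 min RT; compound added (max 110 uM), 30 min RT; streptavidin donor/Ni-chelate acceptor beads 10 ug/mL final, 20 min dark; AlphaScreen read.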
G9a block = qHTS Assay for Inhibitors of Histone Lysine Methyltransferase G9a. Histone-lysine N-methyltransferase EHMT2 (Homo sapiens), Q96KQ7. G9a H3K9 monomethylation, AlphaScreen, 2 h. 8.8% of 350,000 active. Potency, µM (titrated, usually from 102 µM), without a hit: top-dose activity, negative = inhibition, most hits filed as inhibitors; also: % is scaled to controls: 0 for no effect and ±100 for the full control effect; nearly all actives have a fitted effect of over 75% in size
Target sequence (Q96KQ7 913-1193 limits assumed): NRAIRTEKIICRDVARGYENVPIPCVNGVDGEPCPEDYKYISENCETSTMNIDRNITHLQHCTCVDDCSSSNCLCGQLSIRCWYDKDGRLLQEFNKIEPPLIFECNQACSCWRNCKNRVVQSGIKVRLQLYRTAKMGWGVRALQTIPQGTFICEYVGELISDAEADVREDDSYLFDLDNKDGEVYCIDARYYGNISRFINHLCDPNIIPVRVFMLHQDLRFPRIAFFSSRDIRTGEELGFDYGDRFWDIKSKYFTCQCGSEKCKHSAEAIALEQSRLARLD
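G9a (20 nM) was preincubated 15 min with compound, then reacted 2 h at room temperature with 500 nM biotin-H3K9 peptide and 20 µM SAM. Monomethyl-H3K9 detected by AlphaScreen using anti-H3K9me1 antibody.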
JMJD2A Tudor = qHTS Assay for Inhibitors of JMJD2A-Tudor Domain; AlphaScreen JMJD2A-Tudor / H3K4me3 peptide binding; AID 504339, 2011; Potency, µM (doses to about 114 µM), for the others: top-dose activity change, negative = inhibition, most hits filed as inhibitors; 4.4% of 390,000 active; also: % is scaled to controls: 0 for no effect and ±100 for the full control effect; nearly all actives have a fitted effect of over 50% in size
L3MBTL1 inh = qHTS Assay for the Inhibitors of L3MBTL1; Potency, µM (top dose mostly 57.1 µM), for the others: top-dose activity, negative = inhibition, hits mostly inhibitors; 0.66% of 230,000 active; Lethal(3)malignant brain tumor-like protein 1 (Homo sapiens), Q9Y468; AID 485360, 2010; AlphaScreen L3MBTL1–H3K9me1 peptide binding; also: % is scaled to controls: 0 for no effect and ±100 for the full control effect; nearly all actives have a fitted effect of over 60% in size
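AlphaScreen proximity signal between nickel-chelate acceptor and streptavidin donor beads (final 10 ug/mL) reports binding of 50 nM L3MBTL1 to 75 nM biotin-H3 K9me1 peptide; complex incubated with compounds 30 min at room temperature; cefsulodin titration as control.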
An asterisk follows results filed as active; ? = inconclusive; · = not tested or not shown; [ ] = remark or other dose. In the library only some 10% were active in any assay of this set; here they are far more common. Calls follow the shape of the dose curve; as a rule, active = well fitted curve in the direction sought with a large enough effect; inconclusive = small, poorly fitted or top-dose-only effect, or another doubt; inactive = no such curve, though single readings can be large; an effect the other way counts as inactive or inconclusive. Potency is read from the fitted curve at half-maximal effect.

SMILES | GLS inhibitor | HP1b chromo inh | BAZ2B inh | G9a block | JMJD2A Tudor | L3MBTL1 inh
Cc1cc2c(c(=O)n1Cc1cccnc1)C(c1ccccc1)C(C#N)=C(N)O2 (configuration not stated) | -2.0% | 34.6% | 9.7% | -4.4%[2.33 µM] | 4.5% | 4.6%
c1csc(-c2nc3ccccn3c2NC2CCCCC2)c1 | 0.0% | 16.6% | ? | ? | -13.4% | -9.2%
CN(Cc1ccccc1)C1=CC(=[N+]2CCCCC2)CC(C)(C)C1 | -11.2% | 17.1% | ? | 31.6µM* | -11.5% | ·
COc1ccc(Cc2nnc(NC(=O)C3CCCO3)s2)cc1 (configuration not stated) | -0.5% | 26.7% | -36.7% | ? | -5.4% | 1.3%
COc1ccc(S(=O)(=O)NCCc2nnc3ccc(SCC(=O)Nc4ccc(C(F)(F)F)cc4)nn23)cc1 | -8.4% | 21.7% | -16.4% | 3.6%[59 µM] | -17.6% | ·
Cc1ccc(-c2ccc(/C=N/N3C(=O)C4C5C=CC(C6CC56)C4C3=O)o2)c([N+](=O)[O-])c1 (configuration not stated) | 1.0% | -15.2% | ? | 44.7µM* | -25.2%[57.1 µM] | -20.8%
COc1ccc(-c2nnc3ccc(SC(C(C)=O)C(C)=O)nn23)cc1OC | -21.5% | -1.2% | · | 2.24µM* | 20µM* | 1.8%
O=C(COC(=O)C12CC3CC(CC(O)(C3)C1)C2)NCc1ccco1 | · | 22.6% | · | · | -24.7% | ·
CCOc1ccc(CCNC(=O)c2c(C)oc3ncnc(N4CCOCC4)c23)cc1 | 7.2% | 38.3% | 7.6%[57.1 µM] | -10.1%[59 µM] | -5.5% | ·
c1ccc(-c2csc(Nc3ncccn3)n2)cc1 | 3.0% | 8.4% | 8.3% | -0.6%[59 µM] | 10.0% | 1.0%
CCSc1ncc(/C=N/Nc2ccc([N+](=O)[O-])cc2)n1C | -7.9% | 2.2% | -8.0% | ? | 7.5% | 3.3%
CC(=O)Nc1ccc(C(=O)NC2CCSc3ccccc32)cc1 (configuration not stated) | -0.3% | 25.9% | -10.1% | 14.1µM* | -22.0% | ·
CCOC(=O)Cc1[nH]nc2c1C(c1cc(OC)ccc1OC)C(C#N)=C(N)O2 (configuration not stated) | 11.1% | 18.4% | ? | 10.5% | ? | -20.8%
O=C(c1cccc(C(=O)N2CCN(c3ccccc3F)CC2)c1)N1CCN(c2ccccc2F)CC1 | 3.9% | 14.1% | -26.2% | -37.7%[12.7 µM] | -12.5% | ·
Cc1ccc(NC(=O)CN(C)C(=O)Cc2ccc3c(c2)CCC3)cc1 | -12.3% | 31.9% | 9.2% | 50.1µM* | -0.7% | -1.4%
COc1ccccc1-c1nnc(NC(=O)c2ccc(S(=O)(=O)N3CCOCC3)cc2)o1 | 0.0% | 39.5% | 16.7% | 76.8%[12.7 µM] | 79.4µM* | ·
O=[N+]([O-])c1ccc(-c2ccc(/C=N/Nc3nc(NCc4ccccc4)nc(N4CCOCC4)n3)o2)cc1 | 2.1% | -1.2% | ? | 25.1µM* | -31.9% | -22.5%
Cc1ccc(S(=O)(=O)Nc2cc(Cl)c3oc4c(c3c2)CCCC4)cc1 | 1.1% | 11.4% | -36.8% | -27.9%[59 µM] | -18.6% | ·
Cn1c(=O)c(Nc2ccc(Cl)cc2)c2c3c(cccc31)C(=O)c1ccccc1-2 | -14.9% | ? | ? | 22.4µM* | -27.8%[11.4 µM] | ·
O=C(O)CCC(=O)c1ccc2c(c1)OCCO2 | -6.2% | 62.2% | 8.3% | 15.8% | -10.3% | 8.3%
COc1ccc(Cc2n[nH]c(=S)n2-c2cc(C)ccc2C)cc1OC | 2.0% | · | · | · | · | ·
Cc1cccc(C)c1N1CCN(C(=O)Nc2ccc3c(c2)OCCO3)CC1 | 33.6% | 22.0% | ? | -10.4% | 50.1µM* | -11.7%
CC1CN(S(=O)(=O)c2ccc(C(=O)Nc3nnc(-c4ccccn4)o3)cc2)CC(C)O1 (configuration not stated) | 5.5% | 36.6% | · | -28.2% | 89.1µM* | ·
CCOC(=O)c1[nH]cnc1C(=O)Nc1ccncc1 | -2.0% | 1.0% | 50.1µM* | ? | 28.2µM* | ·
Cc1ccc(CCNC(=O)CCSCc2ccccc2F)cc1 | -6.0% | 24.4% | 1.6% | 2.5%[59 µM] | -17.7% | ·
SMILES | GLS inhibitor | HP1b chromo inh | BAZ2B inh | G9a block | JMJD2A Tudor | L3MBTL1 inh
Cc1cc2c(s1)c1cnn(Cc3cccc(Br)c3)c(=O)c1n2C | · | · | · | · | -32.9% | ·
CCN1CCN(CC2CC3C=CC2C3)CC1 (configuration not stated) | 1.8% | ? | 50.1µM* | ? | 1.26µM* | -5.5%
O=C1c2sc3nc4ccccc4n3c2C(=O)N1c1ccccc1Cl | 6.1% | ? | ? | 1.41µM* | -25.5% | ·
COc1ccc(N2C(=O)CC(Nc3ccc(C(=O)O)cc3)C2=O)cc1OC (configuration not stated) | 10.1% | 61.5% | -17.0% | 39.8µM* | 10.3% | 8.2%
O=c1c(=O)n(-c2ccccc2)ccn1Cc1c(F)cccc1Cl | 6.0% | 20.9% | ? | -4.2%[59 µM] | -30.6% | ·
O=S(=O)(c1ccccc1)N1CCN(S(=O)(=O)c2ccc3c(c2)OCCO3)CC1 | · | · | · | · | -11.0% | ·
Cc1cccc(OCC(=O)NC(Cc2c[nH]c3ccccc23)C(=O)O)c1C (configuration not stated) | 2.3% | -5.7% | -25.4% | 39.8µM* | -29.2% | ·
Cc1ccc2cc3c(N)c(C(=O)Nc4c(C)[nH]c(=O)[nH]c4=O)sc3nc2c1 | -15.3% | 32.8% | ? | 10µM* | -28.1% | -3.3%
COC(=O)c1[nH]c(C)c(/C(O)=C2\C(=O)C(=O)N(CCCN3CCOCC3)C2c2ccccn2)c1C (configuration not stated) | -1.8% | 35.7% | 50.1µM* | ? | ? | -20.2%
CNC(=O)OCc1cocc1COC(=O)NC | -24.0% | · | · | · | · | ·
N#C/C(=C\c1ccc(O)c(O)c1)C(=O)Nc1ccccc1 | 69.3% | ? | 12.6µM* | 7.08µM* | ? | -21.0%
CCOC(=O)c1c(NC(=O)CSc2cccc[n+]2[O-])sc(C(=O)Nc2ccccc2)c1C | -10.8% | 33.3% | 0.2% | 44.7µM* | -2.8% | -12.4%
O=C(NNc1nc2cc3c(cc2s1)OCO3)c1ccc(F)cc1 | 4.4% | 3.1% | 16.4% | 8.91µM* | -20.0% | 26.8%
Cc1ccc2oc(C(=O)Nc3ccc(S(=O)(=O)Nc4nc(C)cc(C)n4)cc3)cc(=O)c2c1 | 9.0% | 20.6% | -14.8% | ? | -20.5% | ·
CN(C(=O)c1ccccn1)c1nnc(-c2cnccn2)s1 | 7.1% | 3.5% | 79.4µM* | 44.7µM* | -3.8% | -2.2%
CCCN1CCN(c2ncnc3sc(C(=O)Nc4ccc(N(CC)CC)cc4C)c(C)c23)CC1 | 4.6% | ? | 28.2µM* | 14.1µM* | 50.1µM* | ·
C=CCN(C(=O)CSc1nc2c(sc3ccccc32)c(=O)n1CCN(CC)CC)c1ccccc1 | -1.6% | -8.9% | ? | 44.7µM* | ? | ·
